Assay results from ChEMBL document CHEMBL3988442, “University of Dundee, Small-Polar-MMV Screening Library” (2021).
In all, about 66,000 compounds went through this assay and about 960 (1.5%) showed an effect of 50% or more. What follows is part of a selection rich in strong results, with near analogues and random picks from the rest.

Test system: Trypanosoma brucei
Assay: Trypanosoma brucei 72 hour study
Format: functional, organism-based
Design: scale not given: in the data most compounds retested in dose-response had high values

SMILES	Percent Effect (30 µM, 30.03 µM) [%]	Percent Effect (30.3 µM, […]) [%]
O=C(O)C(F)(F)F.O=C(O)C(F)(F)F.c1cc(COC[C@]23COC[C@H]2CN(CC2CCC2)C3)ccn1	51.43	
OCC1N(Cc2ccco2)[C@H]2CC[C@]1(O)CC2 (some centres not stated)		-9.73
Cc1nc(CN2CCO[C@@H]3CC(COc4ccccn4)C[C@H]32)cs1.O=C(O)C(F)(F)F.O=C(O)C(F)(F)F (some centres not stated)		-42.66
CN(C)CCOCc1cncc2c1CCN(C1CCOC1)C2.O=C(O)C(F)(F)F.O=C(O)C(F)(F)F.O=C(O)C(F)(F)F (configuration not stated)		-50.42
c1cnc(N2CCCC3(CCN(Cc4cccs4)C3)C2)nc1 (configuration not stated)		-58.76
O=C(NC[C@]12COC[C@H]1CN(Cc1cccnc1)C2)c1ccsc1.O=C(O)C(F)(F)F.O=C(O)C(F)(F)F	39.91	
Cc1cccc(CN2CCC[C@@H]3CN(C(=O)c4ccco4)C[C@@H]32)n1.O=C(O)C(F)(F)F	-18.06	
Cn1nc(CN2CCCCC(N)C2)c2c(Cl)cccc21 (configuration not stated)		88.2
COc1ncccc1CN1C[C@H]2CCN(c3ncccn3)C[C@H]2C1.O=C(O)C(F)(F)F		-7.481
O=C(O)C(F)(F)F.O=C(O)C(F)(F)F.O=C(O)C(F)(F)F.c1cncc(CN2CCN3C[C@H](Oc4cncnc4)C[C@H]3C2)c1		-85.06
Cc1cccc(CN2C[C@@H]3COC[C@H](NS(C)(=O)=O)[C@@H]3C2)n1.O=C(O)C(F)(F)F.O=C(O)C(F)(F)F		-15.48
Cc1cccc(-c2ncc(CNC(C)Cc3ncccc3C)cn2)c1 (configuration not stated)		-134.7
COc1ccccc1C1SCC(=O)Nc2n[nH]cc21 (configuration not stated)	40.76	
O=C(C1CCOCC1)N1C[C@H]2CNC[C@H]2C1		14.48
CCC1CNCc2cc3c(OC)ccc(OC)c3nc2O1 (configuration not stated)		8.287
COc1ccc(OC)c(C2SCC(=O)Nc3n[nH]cc32)c1 (configuration not stated)	38.65	
CN1CC[C@H]2OCC[C@@]2(C(=O)NCCc2ccccn2)C1.O=C(O)C(F)(F)F.O=C(O)C(F)(F)F		-17.73
CCc1ccc(CN2CC[C@@H]3NC(=O)CC[C@@H]32)o1.O=C(O)C(F)(F)F		-13.17
CCN1C[C@@H]2[C@@H](OC)CCN(C(=O)Cc3ccsc3)[C@@H]2C1.O=C(O)C(F)(F)F		-11
COc1c(C2SCC(=O)Nc3[nH]ncc32)cc2c(c1OC)OCO2 (configuration not stated)		46.19
CCC1CCCCN1CCc1ccncc1 (configuration not stated)		96.43
Cn1ncc2c(NC3CN4CCC3CC4)nc(-c3ccncc3)nc21 (configuration not stated)		99.69
